Reference: PubChem BioAssay (EPA / NIEHS)
Activity calls are given as the source filed them. The calls were made as follows: active = hit-call score of the fitted dose curve at least 0.9, where 1 is the maximum; inactive = score below 0.9.

Tests used:
[1] = read-out: Interferon-gamma inducible Protein 10 (IP10), CXCL10 (gene 3627); assay: BSK_hDFCGF_IP10: BioMAP Diversity Plus: hDFCGF Assay for Interferon-gamma inducible Protein 10 (IP10) Biomarker Activity (AID 2283053); settings: primary human foreskin fibroblasts; actives raise or lower the signal
In short: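 ELISA read-out of IP-10 (CXCL10) from primary human skin fibroblasts, 24 h after compound addition. Gain or loss of signal versus DMSO baseline, bidirectional curve fitting.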

[2] = read-out: Urokinase-type plasminogen activator receptor (uPAR), PLAUR (gene 5329); assay: BSK_CASM3C_uPAR: BioMAP Diversity Plus: CASM3C Assay for Urokinase-type plasminogen activator receptor (uPAR) Biomarker Activity (AID 2283054); settings: primary human coronary artery smooth muscle cells; actives raise or lower the signal;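 also: cell-surface uPAR protein level quantified by ELISA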
[3] = read-out: Vascular cell adhesion molecule 1 (VCAM1), VCAM1 (gene 7412); assay: BSK_CASM3C_VCAM1: BioMAP Diversity Plus: CASM3C Assay for Vascular cell adhesion molecule 1 (VCAM1) Biomarker Activity (AID 2283055); settings: primary human coronary artery smooth muscle cells; actives raise or lower the signal;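 also: VCAM-1 protein level quantified by ELISA on the cells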
[4] = read-out: Collagen III, COL3A1 (gene 1281); assay: BSK_hDFCGF_CollagenIII: BioMAP Diversity Plus: hDFCGF Assay for Collagen III Biomarker Activity (AID 2283056); settings: primary human foreskin fibroblasts; actives raise or lower the signal
In short: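 ELISA read-out of collagen III from human skin fibroblast cultures sampled 24 h post-dosing. Values were derived by bidirectional fitting relative to the DMSO vehicle control.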

[5] = read-out: Epidermal growth factor receptor (EGFR), EGFR (gene 1956); assay: BSK_hDFCGF_EGFR: BioMAP Diversity Plus: hDFCGF Assay for Epidermal growth factor receptor (EGFR) Biomarker Activity (AID 2283057); settings: primary human foreskin fibroblasts; actives raise or lower the signal
In short: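 ELISA readout of EGFR on human dermal fibroblasts (primary foreskin cells), 24 h post-dosing; bidirectional curve fit vs DMSO baseline, gain or loss of signal scored.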

[6] = read-out: Interleukin-8 (IL8), CXCL8 (gene 3576); assay: BSK_hDFCGF_IL8: BioMAP Diversity Plus: hDFCGF Assay for Interleukin-8 (IL8) Biomarker Activity (AID 2283058); settings: primary human foreskin fibroblasts; actives raise or lower the signal
In short: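 Cells used are human skin primary fibroblasts. Chemical is added, cultures run 24 h, then IL-8 is quantified by ELISA, and gain or loss versus DMSO control is fitted in both directions.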

[7] = BSK_hDFCGF_Proliferation: Cell Proliferation Assessment in the BioMAP Diversity Plus: hDFCGF Assay (AID 2283059); settings: primary human foreskin fibroblasts;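 also: curves fitted for both rise and fall of signal versus DMSO baseline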
In short: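 Steps: dose primary human dermal fibroblasts (foreskin); […] fix in 10% TCA; stain with 0.1% SRB; read 560 nm; fit gain or loss of signal against DMSO.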

[8] = read-out: Macrophage colony-stimulating factor (MCSF), CSF1 (gene 1435); assay: BSK_hDFCGF_MCSF: BioMAP Diversity Plus: hDFCGF Assay for Macrophage colony-stimulating factor (MCSF) Biomarker Activity (AID 2283060); settings: primary human foreskin fibroblasts; actives raise or lower the signal
In short: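 Primary human foreskin fibroblasts dosed with chemical; 24 h later, M-CSF quantified by ELISA; curves fitted in both directions vs DMSO negative control.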

[9] = BSK_hDFCGF_SRB: Viability Assessment in the BioMAP Diversity Plus: hDFCGF Assay (AID 2283061); settings: primary human foreskin fibroblasts;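 also: cells exposed to compound for 24 h before the read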
In short: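 Readout is SRB absorbance at 560 nm, reflecting total protein in parallel cultures of human foreskin fibroblasts harvested 24 h after chemical dosing. Activity was fitted bidirectionally relative to DMSO.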

[10] = read-out: TIMP metallopeptidase inhibitor 1 (TIMP1), TIMP1 (gene 7076); assay: BSK_hDFCGF_TIMP1: BioMAP Diversity Plus: hDFCGF Assay for TIMP metallopeptidase inhibitor 1 (TIMP1) Biomarker Activity (AID 2283062); settings: primary human foreskin fibroblasts; actives raise or lower the signal
In short: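 Human skin fibroblasts (primary), hDFCGF system; compound exposure 24 h; TIMP-1 by ELISA; bidirectional fit vs DMSO negative control; overt cytotoxicity by SRB in parallel wells.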

Measured: AC50

COc1ccc2sc(C(=O)Nc3nnn[nH]3)c(OC(C)C)c2c1
inactive: [3]
active: [1] 13.6 µM | [2] 13 µM | [4] 5.42 µM | [5] 8.61 µM | [6] 20.5 µM | [7] 12.1 µM | [8] 11.4 µM | [9] 10.3 µM

CC(C)=CCC/C(C)=C/CO
inactive: all assays above

O=c1n(CC2CO2)c(=O)n(CC2CO2)c(=O)n1CC1CO1 (centres undefined)
inactive: [1] | [2] | [6] | [9]
active: [3] 18.6 µM | [4] 6.71 µM | [5] 30.7 µM | [7] 4.36 µM | [8] 20 µM

CC/C(=C\C(=N/O)C(N)=O)C(C)[N+](=O)[O-] (centres undefined)
not listed: [10]
inactive: all other assays above

COc1cccc(-c2ccc(/C=C\CN3CCCCCC3)cc2Cl)c1
active: [1] 27.3 µM | [2] 25.9 µM | [4] 12.1 µM | [5] 32.2 µM | [6] 34.1 µM | [7] 3.59 µM | [8] 22.4 µM | [9] 27.2 µM | [10] 29.1 µM
inactive: [3]

Oc1ccc2c(c1)-c1ccccc1C2
active: [7] 29.8 µM
inactive: all other assays above

C1N2CN3CN1CN(C2)C3
inactive: all assays above

CC(C)CCCCCCOC(=O)c1ccc(C(=O)OCCCCCCC(C)C)c(C(=O)OCCCCCCC(C)C)c1
inactive: all assays above

Cc1ccc(O)cc1
active: [2] 4.24 µM
inactive: all other assays above

CC(C)=CCCC(C)=CC=O
active: [7] 28.1 µM
inactive: all other assays above

O=C(NS(=O)(=O)/C=C/c1ccccc1)c1ccc(F)cc1Cl
active: [7] 12.9 µM
inactive: all other assays above

O=P(OC(CCl)CCl)(OC(CCl)CCl)OC(CCl)CCl
active: [4] 12 µM | [7] 16.2 µM
inactive: all other assays above

CCOCCOCCOCCO
not listed: [10]
inactive: all other assays above

COC(=O)c1ccccc1O
not listed: [10]
inactive: all other assays above

Cc1ccc(C)c(O)c1
inactive: all assays above

CC(C)CCO
active: [7] 17.2 µM
inactive: all other assays above

Fc1ccccc1[C@@H](F)COC1CCC(Nc2ncnc3[nH]ncc23)CC1 (some centres undefined)
active: [2] 9.15 µM | [3] 7.56 µM | [7] 10.3 µM
inactive: all other assays above

C=CCCCCCCCCC(=O)O
inactive: all assays above

O=C(OC[C@H]1O[C@@H](OC(=O)c2cc(O)c(O)c(OC(=O)c3cc(O)c(O)c(O)c3)c2)[C@H](OC(=O)c2cc(O)c(O)c(OC(=O)c3cc(O)c(O)c(O)c3)c2)[C@@H](OC(=O)c2cc(O)c(O)c(OC(=O)c3cc(O)c(O)c(O)c3)c2)[C@@H]1OC(=O)c1cc(O)c(O)c(OC(=O)c2cc(O)c(O)c(O)c2)c1)c1cc(O)c(O)c(OC(=O)c2cc(O)c(O)c(O)c2)c1
active: [1] 0.986 µM | [7] 3.77 µM | [8] 1.21 µM
not listed: [4] | [10]
inactive: all other assays above

CC(C)CCCCCCCOC(=O)CCCCC(=O)OCCCCCCCC(C)C
inactive: all assays above

CC(=O)OCCC(C)C
inactive: all assays above

COCCOc1cc2cc(C(=O)NC3CCN(C(C)C)CC3)n(CC(=O)Nc3ccc(Cl)cn3)c2cn1
inactive: all assays above

O=C(O)CC(O)C(=O)O (centres undefined)
inactive: all assays above

CCC(C)(C)C(=O)O[C@H]1C[C@@H](C)C=C2C=C[C@H](C)[C@H](CC[C@@H]3C[C@@H](O)CC(=O)O3)[C@H]21
inactive: [5]
active: [1] 31.4 µM | [2] 29.2 µM | [3] 29.8 µM | [4] 33.3 µM | [6] 29.5 µM | [7] 13.9 µM | [8] 26.3 µM | [9] 25.8 µM | [10] 34.2 µM

CC(=O)OC[C@H]1O[C@@](COC(C)=O)(O[C@H]2O[C@H](COC(C)=O)[C@@H](OC(C)=O)[C@H](OC(C)=O)[C@H]2OC(C)=O)[C@@H](OC(C)=O)[C@@H]1OC(C)=O
inactive: all assays above

O=C(O)c1cccc(Oc2ccccc2)c1
inactive: all assays above

Nc1ccc(Nc2ccccc2)cc1
active: [2] 2.33 µM | [7] 7.37 µM
inactive: all other assays above

COc1ccc(/C=C/S(=O)(=O)NC(=O)c2ccc(C)cc2Cl)cc1
active: [7] 13.6 µM
inactive: all other assays above

Cc1[nH]cnc1C[C@H]1CCc2c(C)c3ccccc3n2C1=O
active: [2] 22 µM | [4] 19.2 µM | [7] 21.9 µM
inactive: all other assays above

O=C1OC(=O)C2C3C=CC(C3)C12 (centres undefined)
inactive: all assays above

Cc1c(-c2cccnc2)c2ccccc2n1CCCCC(=O)O
inactive: all assays above

CCN(C(=O)c1cc(C)cc(OC[C@H](C)Nc2ccncc2)c1)C(C)C
inactive: all assays above

CCOC(=O)CC(CC(=O)OCC)(OC(C)=O)C(=O)OCC
inactive: all assays above

Cc1ccc(S(=O)(=O)O)cc1C
inactive: all assays above

CC(C)(O)c1coc(S(=O)(=O)NC(=O)Nc2c3c(cc4c2CCC4)CCC3)c1
inactive: all assays above

CCOC(=O)COc1ccc2c(c1)CC(NCC(O)c1cccc(Cl)c1)CC2 (centres undefined)
inactive: [2] | [3]
active: [1] 26.3 µM | [4] 30.6 µM | [5] 33.4 µM | [6] 32.1 µM | [7] 9.71 µM | [8] 14.6 µM | [9] 26.9 µM | [10] 28.8 µM

CCn1nc(Cc2ccccc2)cc1C1CCN(C[C@H]2C[C@H](N(C)[C@@H](C(=O)O)C(C)C)C[C@@H]2c2cccc(F)c2)CC1
active: [7] 12.9 µM
inactive: all other assays above

Cn1c(=O)c2c(ncn2C)n(C)c1=O
not listed: [5] | [10]
inactive: all other assays above

CCOc1cccc(-n2cc(C(=O)N3CCN(c4cc(C(=O)O)c5ccccc5c4)CC3)nc2-c2ccc(C)cc2)c1
active: [1] 10.4 µM | [2] 31.1 µM | [3] 19.2 µM | [4] 4.99 µM | [5] 5.21 µM | [6] 14.2 µM | [7] 10.2 µM | [8] 7.68 µM | [9] 6.49 µM | [10] 13.3 µM

O=c1[nH]c2ccc(S(=O)CCN3CCC(Cc4ccc(F)cc4)CC3)cc2o1 (centres undefined)
active: [4] 13.9 µM | [7] 4.49 µM
inactive: all other assays above

CNCc1ccc(NC(=O)c2c[nH]c3c2C(=O)CCC3)cc1
inactive: all assays above

CC[C@H](C)C(=O)O[C@H]1C[C@@H](C)C=C2C=C[C@H](C)[C@H](CC[C@@H]3C[C@@H](O)CC(=O)O3)[C@H]21
active: [1] 35.3 µM | [4] 29.8 µM | [6] 33.8 µM | [7] 13.5 µM | [8] 27.6 µM | [9] 32.2 µM
inactive: [2] | [3]
